Laboratory results reported in PubChem BioAssay (Tox21).
“And” between values parts separate entries of the source, which are not always exact repeats. Equal entries are not always repeated. Records with an inconclusive call do not appear. Entries that show only a call come without a potency. Where a structure was tested more than once in an assay, its records may differ in their call. The source made the active and inactive calls. Unless noted, calls come from the whole dose curve.

Columns and labels:
[1] = Nuclear factor erythroid 2-related factor 2/antioxidant responsive element (Nrf2/ARE) small molecule agonists: qHTS cell viability counter screen in human keratinocytes (AID 1919968; active = well fitted curve in the direction sought with a large enough effect in the repeat runs; an effect the other way counts as inactive or inconclusive; note: nearly all actives have a fitted effect of over 55% in size; note: potency is the fitted concentration of half-maximal effect)
Summary of the method: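 KeratinoSens cells (HaCaT keratinocytes stably carrying an ARE-luciferase reporter) were seeded at 1,500 cells/well and rested 5 h at 37 C/5% CO2. They were then exposed to compounds in DMSO for 23 h. Viability was read by CellTiter-Fluor fluorescence after 1 h.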

[2] = Nuclear factor erythroid 2-related factor 2/antioxidant responsive element (Nrf2/ARE) small molecule agonists: luciferase reporter gene qHTS assay in human keratinocytes (AID 1919969); note: nearly all actives have a fitted effect of over 35% in size; note: potency is the fitted concentration of half-maximal effect
[3] = molecular target: Gonadotropin-releasing hormone receptor (Homo sapiens) (UniProt P30968); test: Human gonadotropin-releasing hormone receptor (GnRHR) small molecule agonists, calcium flux assay in GnRHR-HEK293 cells (AID 1920063); note: nearly all actives have a fitted effect of over 35% in size
Summary of the method: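 HEK293 cells stably expressing human GnRHR were plated 18 h at 37 °C, loaded with calcium dye 1 h at 37 °C, then given compound in agonist mode; fluorescence (Ex/Em 480/540) read kinetically for 3 min at 1 s intervals.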

[4] = molecular target: KiSS-1 receptor (Homo sapiens) (UniProt Q969F8); test: Human kisspeptin (KISS1R) small molecule agonists, calcium flux assay in KISS1R-HEK293 cells (AID 1920064; active = well fitted curve in the direction sought with a large enough effect in the repeat runs; an effect the other way counts as inactive or inconclusive)
Summary of the method: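 HEK293 cells stably expressing human KISS1R were plated 18 h at 37 °C, loaded with calcium dye for 1 h at 37 °C, then given compound by pin tool. Fluorescence (Ex/Em 480/540) was read kinetically for 3 min.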

[5] = G protein-coupled receptor (GPCR) small molecule agonists, calcium flux assay: HEK293 wild type cell line counter screen (AID 1920065)
Summary of the method: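 Cells were plated and cultured 18 h at 37 C/5% CO2, then loaded with calcium dye for 1 h at 37 C. Compounds in DMSO were pin-transferred in agonist mode, and fluorescence (Ex/Em 480/540) was read kinetically for 3 min at 1 s intervals.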

[6] = p53 small molecule agonists, cell-based qHTS assay with human liver microsomes (AID 1963577)
Summary of the method: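 Fluorescence of the beta-lactamase reporter in p53RE-bla cells, detected with LiveBLAzer substrate (2 h, room temperature, dark), served as the read-out after 16 h compound exposure at 37 C with human liver microsomes and NADPH, each 0.5 mg/mL final.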

[7] = p53 small molecule agonists, cell-based qHTS assay with rat liver microsomes (AID 1963578)
Summary of the method: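 Cells carrying a p53 response element–beta-lactamase reporter were plated and rested 5 h, then dosed with compound in DMSO plus rat liver microsomes and NADPH, each at 0.5 mg/mL final. After 16 h at 37 C, LiveBLAzer substrate was added for 2 h.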

[8] = p53 small molecule agonists, cell-based qHTS assay with human liver microsomes: qHTS cell viability counter screen (AID 1963579); note: nearly all actives have a fitted effect of over 45% in size; note: potency is the fitted concentration of half-maximal effect
Summary of the method: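 Cytotoxicity counter screen: p53RE-bla, 4,000 cells/well; 5 h settle, 37 C/5% CO2; cpd + HLM 0.5 mg/mL + NADPH 0.5 mg/mL (final); 16 h, 37 C; CellTiter-Glo, 30 min RT, luminescence.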

[9] = p53 small molecule agonists, cell-based qHTS assay with rat liver microsomes: qHTS cell viability counter screen (AID 1963580); note: nearly all actives have a fitted effect of over 45% in size; note: potency is the fitted concentration of half-maximal effect
Summary of the method: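 p53RE-bla HCT-116 cells (4,000/well) rested 5 h at 37 C, then given Tox21 compounds in DMSO with rat liver microsomes (0.5 mg/mL final) plus NADPH (0.5 mg/mL final) for 16 h at 37 C. Viability read by CellTiter-Glo luminescence after 30 min at room temperature.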

[10] = p53 small molecule agonists, cell-based qHTS assay: qHTS cell viability counter screen (AID 1963581); note: nearly all actives have a fitted effect of over 45% in size; note: potency is the fitted concentration of half-maximal effect
Summary of the method: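 p53RE-bla HCT-116 cells were exposed to compounds for 16 h at 37 C; after the beta-lactamase FRET read in the same wells, CellTiter-Glo was added and luminescence (intracellular ATP) read after 30 min at room temperature.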

[11] = molecular target: 5-hydroxytryptamine receptor 2A (Homo sapiens) (UniProt P28223); test: 5-hydroxytryptamine receptor 2A (HTR2A) small molecule antagonists, cell-based qHTS assay (AID 1963586); note: nearly all actives have a fitted effect of over 45% in size; note: potency is the fitted concentration of half-maximal effect
Summary of the method: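 Antagonist-mode intracellular calcium assay: DOI (4 nM) added after 5 min compound pre-incubation at room temperature to dye-loaded HTR2A-CHO cells. Fluorescence followed for 3 min, sampled every second.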

[12] = molecular target: 5-hydroxytryptamine receptor 2A (Homo sapiens) (UniProt P28223); test: 5-hydroxytryptamine receptor 2A (HTR2A) small molecule agonists, cell-based qHTS assay (AID 1963587); note: nearly all actives have a fitted effect of over 30% in size
Summary of the method: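 HTR2A-CHO cells, plated 18 h at 37 C/5% CO2, dye-loaded 1 h at 37 C; compounds in DMSO added by pin tool (agonist mode). Intracellular calcium flux read as kinetic fluorescence on FDSS over 2 min at 1 s intervals.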

[13] = molecular target: Muscarinic acetylcholine receptor M1 (Homo sapiens) (UniProt P11229); test: Cholinergic receptor muscarinic 1 (CHRM1) small molecule antagonists, cell-based qHTS assay (AID 1963588); note: nearly all actives have a fitted effect of over 40% in size
Summary of the method: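 CHRM1-CHO calcium-flux assay, antagonist mode. Cells were seeded 18 h, dye-loaded 1 h at 37 C and given compound for 5 min at RT, then acetylcholine was added at 50nM. FDSS fluorescence was read 3 min; 15 concentrations, three runs.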

[14] = molecular target: Muscarinic acetylcholine receptor M1 (Homo sapiens) (UniProt P11229); test: Cholinergic receptor muscarinic 1 (CHRM1) small molecule agonists, cell-based qHTS assay (AID 1963589); note: nearly all actives have a fitted effect of over 35% in size
Summary of the method: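 CHO cells stably expressing human CHRM1, seeded 18 h at 37 C/5% CO2, dye-loaded 1 h at 37 C, then given compound in agonist mode; intracellular calcium fluorescence read kinetically at 1 s intervals. Fifteen concentrations, three independent runs.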

[15] = cAMP Responsive Elements (CRE) small molecule antagonists, cell-based qHTS assay (AID 1963591; active = well fitted inhibition curve with a large enough effect in the signal ratio in the repeat runs, not every such curve was filed as active; the % refers to the signal ratio)
Summary of the method: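 CRE-bla HEK293T cells were plated 18 h at 37 °C/5% CO2, pinned with compound in DMSO, then stimulated with NKH477 at 0.25 uM final for 3 h. LiveBLAzer B/G FRET substrate was added and plates incubated 2 h at room temperature.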

[16] = molecular target: Beta-2 adrenergic receptor (Homo sapiens) (UniProt P07550); test: Adrenergic beta2 receptor (ADRB2) small molecule antagonists, cell-based qHTS assay (AID 1963592); note: nearly all actives have a fitted effect of over 50% in size; note: potency is the fitted concentration of half-maximal effect
Summary of the method: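 Cells (CHO, stable ADRB2 overexpression) incubated 18-20hr at 37C; compounds added from DMSO; agonist mix (1nM isoproterenol, 100uM IBMX, 25uM Ro-20-1724) added; 0.5hr RT; d2-cAMP and anti-cAMP-cryptate added; 1hr RT; 665/615 nm read.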

[17] = molecular target: D(2) dopamine receptor (Homo sapiens) (UniProt P14416); test: Dopamine D2 receptor (DRD2) small molecule agonists, cell-based qHTS assay (AID 1963594); note: nearly all actives have a fitted effect of over 35% in size
Summary of the method: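 HEK293 cells stably expressing DRD2 were cultured 24 h at 37 C, then given Ro20-1724 (0.1 mM final) and compounds for 10 min at room temperature. NKH477 (200nM) was then added for 30 min. cAMP was read by HTRF.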

[18] = molecular target: D(2) dopamine receptor (Homo sapiens) (UniProt P14416); test: Dopamine D2 receptor (DRD2) small molecule antagonists, cell-based qHTS assay (AID 1963595; active = well fitted inhibition curve with a large enough effect in the signal ratio in the repeat runs, with a control signal flat; the % refers to the signal ratio)
Summary of the method: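 Antagonism was scored as restored cAMP in HEK293-DRD2 cells. These cells were stimulated with 200 nM NKH477 and 12 nM quinpirole for 30 min at room temperature, in the presence of 0.1 mM Ro20-1724.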

[19] = p53 small molecule agonists, cell-based qHTS assay (AID 1963582; active = well fitted activation curve with a large enough effect in the signal ratio in the repeat runs, not every such curve was filed as active; the % refers to the signal ratio)
Summary of the method: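 p53RE-bla beta-lactamase reporter cells rested 5 h at 37 C/5% CO2, then received compounds in DMSO by pin transfer and were incubated 16 h at 37 C. LiveBLAzer B/G FRET substrate was loaded for 2 h at room temperature before fluorescence reading.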

[20] = cAMP Responsive Elements (CRE) small molecule agonists, cell-based qHTS assay (AID 1963590)
Summary of the method: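 CRE-bla HEK 293T cells in DMEM with 10% dialyzed FBS, NEAA, pyruvate and 25 mM HEPES were plated 18 h at 37 C/5% CO2, then exposed to compounds in DMSO for 3 h before LiveBLAzer B/G FRET substrate addition.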

Sequence of Beta-2 adrenergic receptor (Homo sapiens) (P07550 whole entry, looked up): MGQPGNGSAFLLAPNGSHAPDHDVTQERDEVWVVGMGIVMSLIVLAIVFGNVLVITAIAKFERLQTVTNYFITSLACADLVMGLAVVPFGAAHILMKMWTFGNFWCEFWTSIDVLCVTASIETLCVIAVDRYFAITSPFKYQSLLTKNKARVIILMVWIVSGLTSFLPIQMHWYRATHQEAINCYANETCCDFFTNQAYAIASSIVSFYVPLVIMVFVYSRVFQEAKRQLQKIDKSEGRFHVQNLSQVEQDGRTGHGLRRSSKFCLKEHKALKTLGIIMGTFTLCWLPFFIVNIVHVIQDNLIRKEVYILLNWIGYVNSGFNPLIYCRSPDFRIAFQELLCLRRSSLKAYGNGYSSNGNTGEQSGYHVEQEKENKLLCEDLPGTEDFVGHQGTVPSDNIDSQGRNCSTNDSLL
Sequence of D(2) dopamine receptor (Homo sapiens) (P14416 whole entry, looked up): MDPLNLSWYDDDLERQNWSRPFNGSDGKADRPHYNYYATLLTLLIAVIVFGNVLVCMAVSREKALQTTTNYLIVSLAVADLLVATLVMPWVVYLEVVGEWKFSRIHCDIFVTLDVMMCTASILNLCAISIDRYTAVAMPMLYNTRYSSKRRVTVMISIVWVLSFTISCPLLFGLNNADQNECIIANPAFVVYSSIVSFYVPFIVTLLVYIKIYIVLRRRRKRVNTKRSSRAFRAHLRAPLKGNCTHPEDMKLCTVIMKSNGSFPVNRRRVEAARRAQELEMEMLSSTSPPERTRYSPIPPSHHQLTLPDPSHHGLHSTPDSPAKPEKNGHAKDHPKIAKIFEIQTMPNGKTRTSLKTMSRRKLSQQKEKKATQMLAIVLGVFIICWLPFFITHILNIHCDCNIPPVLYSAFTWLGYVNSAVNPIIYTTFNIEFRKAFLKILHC
Sequence of Muscarinic acetylcholine receptor M1 (Homo sapiens) (P11229 whole entry, looked up): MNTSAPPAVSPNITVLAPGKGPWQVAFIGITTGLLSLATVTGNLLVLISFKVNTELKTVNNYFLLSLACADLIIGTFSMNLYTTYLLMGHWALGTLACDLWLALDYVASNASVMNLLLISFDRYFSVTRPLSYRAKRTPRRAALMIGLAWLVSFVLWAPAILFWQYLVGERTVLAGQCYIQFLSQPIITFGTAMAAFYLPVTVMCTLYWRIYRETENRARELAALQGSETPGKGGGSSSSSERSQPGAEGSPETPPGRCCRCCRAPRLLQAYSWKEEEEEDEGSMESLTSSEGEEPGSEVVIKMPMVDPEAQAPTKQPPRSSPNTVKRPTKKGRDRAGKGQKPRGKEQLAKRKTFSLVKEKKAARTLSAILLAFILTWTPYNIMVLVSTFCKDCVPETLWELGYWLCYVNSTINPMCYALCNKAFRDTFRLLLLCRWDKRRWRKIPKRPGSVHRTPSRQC
Sequence of KiSS-1 receptor (Homo sapiens) (Q969F8 whole entry, looked up): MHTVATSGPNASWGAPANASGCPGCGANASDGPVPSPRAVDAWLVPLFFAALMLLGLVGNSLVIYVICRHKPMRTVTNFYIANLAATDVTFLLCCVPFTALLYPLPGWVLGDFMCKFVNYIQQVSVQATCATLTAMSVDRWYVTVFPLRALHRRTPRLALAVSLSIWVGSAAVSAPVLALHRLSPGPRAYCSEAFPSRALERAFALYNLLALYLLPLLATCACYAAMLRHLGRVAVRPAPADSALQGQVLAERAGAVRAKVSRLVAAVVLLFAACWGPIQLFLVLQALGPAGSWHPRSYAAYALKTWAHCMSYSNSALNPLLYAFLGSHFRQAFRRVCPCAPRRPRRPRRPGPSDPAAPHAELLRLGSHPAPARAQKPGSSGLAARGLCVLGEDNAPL
Sequence of 5-hydroxytryptamine receptor 2A (Homo sapiens) (P28223 whole entry, looked up): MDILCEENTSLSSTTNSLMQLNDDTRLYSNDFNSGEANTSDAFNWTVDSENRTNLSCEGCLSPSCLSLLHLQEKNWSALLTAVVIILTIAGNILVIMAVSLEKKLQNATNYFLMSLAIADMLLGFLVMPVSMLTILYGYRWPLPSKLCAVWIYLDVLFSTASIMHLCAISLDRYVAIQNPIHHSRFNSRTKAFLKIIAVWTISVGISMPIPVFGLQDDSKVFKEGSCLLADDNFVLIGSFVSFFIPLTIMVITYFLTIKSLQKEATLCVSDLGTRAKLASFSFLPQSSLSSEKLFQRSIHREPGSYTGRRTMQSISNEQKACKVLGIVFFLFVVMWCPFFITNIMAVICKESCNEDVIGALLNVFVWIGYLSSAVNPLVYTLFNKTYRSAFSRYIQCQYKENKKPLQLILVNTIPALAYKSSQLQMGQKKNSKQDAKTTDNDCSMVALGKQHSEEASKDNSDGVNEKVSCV
Sequence of Gonadotropin-releasing hormone receptor (Homo sapiens) (P30968 whole entry, looked up): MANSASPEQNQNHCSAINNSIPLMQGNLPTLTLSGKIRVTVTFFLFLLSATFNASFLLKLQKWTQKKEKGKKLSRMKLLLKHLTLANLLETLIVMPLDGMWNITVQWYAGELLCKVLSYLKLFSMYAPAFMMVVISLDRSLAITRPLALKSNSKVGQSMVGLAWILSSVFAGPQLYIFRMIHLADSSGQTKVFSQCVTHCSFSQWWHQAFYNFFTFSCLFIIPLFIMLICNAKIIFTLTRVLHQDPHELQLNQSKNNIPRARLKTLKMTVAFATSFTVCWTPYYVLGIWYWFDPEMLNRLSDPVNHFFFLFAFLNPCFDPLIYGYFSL

Row | Structure (SMILES) | Potency [1] | Potency [2] | Potency [3] | Potency [4] | Potency [5] | Potency [6] | Potency [7] | Potency [8] | Potency [9] | Potency [10] | Potency [11] | Potency [12] | Potency [13] | Potency [14] | Potency [15] | Potency [16] | Potency [17] | Potency [18] | Potency [19] | Potency [20]
1 | O=C(O)c1cc(-c2ccccc2)nc2ccccc12 | inactive | inactive | inactive | inactive | inactive | inactive | inactive | inactive | inactive | inactive | inactive | inactive | inactive | inactive | inactive | inactive | inactive | inactive |  | 
2 | CCOC(=O)c1cc(=O)c2c(OCC(COc3cccc4oc(C(=O)OCC)cc(=O)c34)OC(=O)[C@@H](N)CCCCN)cccc2o1 | inactive | inactive | inactive | inactive | inactive | inactive | inactive | inactive | inactive |  | inactive | inactive | inactive | inactive | inactive | inactive |  |  | inactive | inactive
3 | CCCC(C)CCC(C)=O (centres undefined) | inactive | inactive | inactive | inactive | inactive | inactive | inactive | inactive | inactive |  | inactive | inactive | inactive | inactive | inactive | inactive | inactive | inactive | inactive | inactive
4 | CCCC=O | inactive | inactive | inactive | inactive | inactive | inactive | inactive | inactive | inactive | inactive | inactive | inactive | inactive | inactive | inactive | inactive | inactive |  |  | inactive
5 | OCC(O)CN1CCN(c2ccccc2)CC1 (centres undefined) | inactive | inactive | inactive | inactive | inactive | inactive | inactive | inactive | inactive | inactive | inactive | inactive | inactive | inactive | inactive | inactive |  | inactive |  | inactive
6 | Oc1ccc(Cl)cc1Sc1cc(Cl)ccc1O | 38.5 µM (active) | 15.3 µM (active) and inactive | inactive | inactive | inactive | inactive | inactive | 32.3 µM (active) and inactive | 45.7 µM (active) and inactive | 18.2 µM (active) and 17.8 µM (active) | 29.7 µM (active) and inactive |  | inactive | inactive |  | 68.5 µM (active) and inactive | inactive | inactive |  | 
7 | NC(=O)NNC(N)=O | inactive | inactive | inactive | inactive | inactive | inactive | inactive | inactive | inactive |  | inactive | inactive | inactive | inactive | inactive | inactive | inactive |  | inactive | inactive
